# Data taken from article PMC5540273 (PLoS ONE, 2017).
# What was measured:
# Conditions in all cases: concentration: 1 μM,replicates: in singlicate; n = 1
# [1] = tested on: T1, NIM1
# T1 construct: gene MGC42105
# [2] = tested on: NLK
# [3] = tested on: T2, OSR1
# T2 construct: gene OXSR1
# [4] = tested on: PAK1
# [5] = tested on: PAK2
# [6] = tested on: PAK3
# [7] = tested on: PAK4
# [8] = tested on: PAK6
# [9] = tested on: PAK7
# [10] = tested on: T3, PCTK1
# T3 construct: gene CDK16
# [11] = tested on: T4, PCTK2
# T4 construct: gene CDK17
# [12] = tested on: T5, PCTK3
# T5 construct: gene CDK18
# [13] = tested on: PDGFRA
# [14] = tested on: PDGFRB
# [15] = tested on: PDPK1
# [16] = tested on: PFTAIRE2
# [17] = tested on: T6, PFTK1
# T6 construct: gene CDK14
# [18] = tested on: PHKG1
# [19] = tested on: PHKG2
# [20] = tested on: PIK3C2B
# 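Note: KINOMEscan kinase panel screen.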
Structure (SMILES),%Inh [1] [%],%Inh [2] [%],%Inh [3] [%],%Inh [4] [%],%Inh [5] [%],%Inh [6] [%],%Inh [7] [%],%Inh [8] [%],%Inh [9] [%],%Inh [10] [%],%Inh [11] [%],%Inh [12] [%],%Inh [13] [%],%Inh [14] [%],%Inh [15] [%],%Inh [16] [%],%Inh [17] [%],%Inh [18] [%],%Inh [19] [%],%Inh [20] [%]
O=c1[nH]cc(-c2ccc(O)cc2)c2sc(-c3ccncc3)cc12 [GSK1033723],4,11,3,14,5,11,0,4,5,1,12,17,0,18,0,11,18,7,22,0
CS(=O)(=O)Nc1ccc(-c2ccnc3[nH]ccc23)cc1 [GSK993273],13,30,41,26,27,51,0,11,3,15,0,0,1,61,0,16,16,2,13,0
COc1cccc(CNC(=O)NC2CCN(c3ccnc(Nc4cc(OC)c(OC)c(OC)c4)n3)C2)c1 (centres unmarked) [GSK1379765],21,0,3,0,8,11,0,0,1,3,0,0,6,51,4,16,11,15,0,0
Nc1nccc(-c2ccc3c(N)n[nH]c3c2)n1 [GSK1034945],17,33,6,18,11,7,0,0,2,0,0,10,0,17,34,15,10,5,13,0
O=C(Nc1cccc(Oc2ccc3nccn3n2)c1)Nc1cccc(C(F)(F)F)c1,14,19,0,0,0,0,0,5,0,0,0,8,99.8,100,0,0,1,14,0,12
O=C(Nc1ccccc1)c1cccc(Oc2ccc3nccn3n2)c1,1,0,0,0,0,5,0,9,0,0,0,38,66,99.3,0,0,38,15,0,0
C[C@@H]1CCN(C(=O)N2CCCC2)C[C@@H]1N(C)c1ncnc2[nH]ccc12,18,0,11,0,0,25,0,0,3,5,0,0,21,19,0,0,0,0,5,0
CN1CCN(CCNc2nc3cc(Oc4ccc(NC(=O)Nc5cc(C(F)(F)F)ccc5F)cc4)ccc3[nH]2)CC1.Cl.Cl [GW768504],0,0,0,0,30,6,10,0,0,0,0,0,84,99.6,0,37,18,0,0,14
O=C(NCC1CC1)c1ccc(-c2cc(C(=O)NC3CC3)ccc2F)cc1 [GW810445],35,10,0,0,26,12,0,0,4,0,0,0,0,0,0,0,0,0,0,0
COc1cccc(OC)c1C(=O)Nc1cccc(-c2nn3ccccc3c2-c2ccnc(Nc3cccc(F)c3)n2)c1 [GSK361065],0,90,0,6,10,0,10,24,0,0,0,3,0,90.2,4,2,3,1,2,0
Cn1ccc2ncnc(Oc3ccc(NC(=O)Nc4cncc(C(F)(F)F)c4)c(Cl)c3)c21,0,9,0,25,0,0,1,0,0,0,0,0,98.2,100,26,0,0,0,9,0
C[C@@H](Oc1cc(-n2cnc3ccc(-c4ccncc4)cc32)sc1C(N)=O)c1ccccc1Cl [GSK483724],13,49,11,8,29,21,44,13,10,7,0,47,8,54,0,22,26,9,0,88
CCn1c(-c2nonc2N)nc2cncc(CNC3CCNCC3)c21.Cl [SB-747651],31,18,4,0,51,45,0,2,0,8,0,0,0,4,18,14,1,25,0,0
Cc1cccc(-c2nc(Nc3ccncc3)c3sccc3n2)n1 [GW869641],35,60,24,15,30,50,23,11,2,22,0,0,36,27,7,5,0,0,5,29
C[C@@H](Oc1cc(-n2cnc3cc(-c4cnn(C)c4)ccc32)sc1C(N)=O)c1ccccc1Cl [GSK580432],64,0,12,0,13,63,0,2,0,0,0,19,84,99.8,75,7,7,0,47,0
C[C@@H]1CNc2c(sc3ccc4nc(-c5ccncc5)ccc4c23)C(=O)N1,0,0,9,0,5,9,24,9,0,0,6,0,72,56,0,0,0,39,55,0
COC(=O)c1cccc(NC(=O)NC2CCN(c3ccnc(NCc4ccc(F)cc4)n3)CC2)c1 [GSK1379860],15,0,19,0,0,0,0,0,0,8,0,33,14,7,5,0,7,0,0,0
Cn1cc(-c2cccc3c(N)c(C(N)=O)nnc23)cn1,9,20,24,0,2,44,1,13,18,6,2,5,12,10,2,6,0,10,0,0
CC(=O)Nc1nc2cnc(Nc3cc(NC(=O)c4cccc(CC(C)(C)C#N)c4)ccc3C)nc2s1,23,1,41,25,25,28,8,21,2,25,47,29,99,100,39,31,14,19,0,14
